Compounds with a hit are over-represented: about 1% of the library has one in this group of screens.
HEK293 viab – cell viability loss counter-screen; HEK-293-SNCA-luc viability, GF-AFC fluorescence, 24 h; AID 1671193; actives 0.12% (n = 150,000); Potency, µM (top dose mostly 57.1 µM), usual class: cytotoxic; also: nearly all actives have a fitted effect of over 30% in size
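HEK-293-SNCA-luc cells (1500/well) plated 24 h, then exposed 24 h to a dilution series; GF-AFC added 30 min at 37C, fluorescence 405/540 nm; normalised to medium-only and DMSO wells, Hill fit.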
SNCA expr inhib – reduces expression of the alpha-synuclein gene; actives 0.17% (n = 140,000); AID 1671194; Potency, µM (titrated, usually from 57.2 µM), most hits filed as inhibitors; HEK-293 SNCA-luciferase knock-in, luminescence, 24 h; also: nearly all actives have a fitted effect of over 45% in size
GPT2 inh – blocks human glutamate pyruvate transaminase 2; Q8TD30; Recombinant GPT2, coupled pyruvate oxidase/HRP Amplex Red fluorescence; Potency, µM (top dose mostly 57.7 µM), hits mostly inhibitors; actives 0.25% (n = 100,000); also: nearly all actives have a fitted effect of over 60% in size
Target sequence (Q8TD30 whole entry, looked up): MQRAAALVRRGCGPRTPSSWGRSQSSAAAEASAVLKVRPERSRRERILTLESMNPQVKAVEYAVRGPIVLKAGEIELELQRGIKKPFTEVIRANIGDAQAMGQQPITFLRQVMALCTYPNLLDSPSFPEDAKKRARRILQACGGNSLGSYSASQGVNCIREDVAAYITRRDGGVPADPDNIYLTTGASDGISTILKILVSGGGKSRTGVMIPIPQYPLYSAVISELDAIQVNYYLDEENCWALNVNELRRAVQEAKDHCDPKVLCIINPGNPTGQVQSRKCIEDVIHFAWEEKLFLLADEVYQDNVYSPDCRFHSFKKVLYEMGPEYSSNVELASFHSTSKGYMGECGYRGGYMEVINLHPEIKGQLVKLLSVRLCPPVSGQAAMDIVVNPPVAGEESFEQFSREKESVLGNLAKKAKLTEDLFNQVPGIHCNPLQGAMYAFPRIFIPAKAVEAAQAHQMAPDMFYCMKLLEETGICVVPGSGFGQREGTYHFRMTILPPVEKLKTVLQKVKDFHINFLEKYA
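Fluorescence read-out: pyruvate from GPT2 turnover coupled to pyruvate oxidase, HRP and Amplex Red (0.2mM ThPP, 0.2U/mL PO and HRP, 50uM Amplex final). Substrates 250uM a-KG, 2mM L-alanine; enzyme 10ng/uL; 30 min RT.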
IP6K1 inh – blocks human inositol hexakisphosphate kinase 1. IP6K1 kinase, ADP-Glo luminescence, 2 h; hits give low values. actives 0.81% (n = 140,000). activity change, % (series mostly up to about 58 µM). Q92551; in the data active = activity change below about -25%
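ADP-Glo luminescence measures ADP made by human IP6K1 during a 2 h RT reaction with ATP/IP6 (mix at 1.3 mM/130 uM); top library doses 57.5 and 19.1 uM final.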
IP6K1 inh cnf – human IP6K1 inhibition, confirmatory; AID 1645852; shares compounds with IP6K1 inh; recombinant IP6K1 kinase, ADP-Glo luminescence, 2 h; actives 13% (n = 1,200); Potency, µM (top dose mostly 49 µM), actives largely listed as inhibitors; also: nearly all actives have a fitted effect of over 65% in size
GPT2 conf – human alanine aminotransferase 2 inhibition, confirmatory | GPT2 enzyme, coupled Amplex Red pyruvate fluorescence | Potency, µM, most hits filed as inhibitors | shares compounds with GPT2 inh | AID 1671187 | actives 90% (n = 95)
Hits are given with their value; 0 = inactive; ? = inconclusive; - = no result shown; ! = not active in a repeat; [ ] = remark or other dose. Unless noted, calls follow the shape of the dose curve; as a rule, active = well fitted curve in the direction sought with a large enough effect; inconclusive = small, poorly fitted or top-dose-only effect, or another doubt; inactive = no such curve, though single readings can be large; an effect the other way counts as inactive or inconclusive.

SMILES	HEK293 viab	SNCA expr inhib	GPT2 inh	IP6K1 inh	IP6K1 inh cnf	others
CCN1CCCC12Cc1ccccc1CN(C(=O)Cc1ccccc1)C2 (stereo not given)	0	0	0	0	-
CCOc1ccc2c(n1)CCNC2	0[12.5 µM]	0	0	-26	0
CC[C@H]1CN2CC[C@H]1C[C@@H]2CNCc1ccc(SC)cc1	0	?	0	0	-
COc1cc2c(cc1OCC1CC1)NC(=O)C21CCN(c2ncc(F)cn2)CC1	0	0	0	0	-
CCOC(=O)[C@H]1CN(C(=O)c2ccc(Cl)cc2)[C@]2(C)C(=O)N(CCOC)c3ccccc3[C@H]12	-	-	-	0	-
C=CC[C@]1(O)CC[C@H]2[C@@H]3CCC4=CC(=O)CCC4=C3C=C[C@@]21C	0	0	0	-45	0
N#Cc1nn(-c2c(Cl)cc(C(F)(F)F)cc2Cl)c(N)c1S(=O)C(F)(F)F (stereo not given)	0	0	0	-41	?
O=C(Cc1cccc(Cl)c1)N1CCCN(CCn2nc3n(c2=O)CCCC3)CC1	-	-	-	0	-
CC[C@H]1CN2CC[C@H]1C[C@@H]2CNC(=S)Nc1ccc(N(C)C)cc1	0	0	8.9µM	-33	0
COc1ccc([C@@H]2CN(C(=O)C(=O)c3ccco3)[C@@H]3C4CCN(CC4)[C@@H]32)cc1	0	0	0	0	-
CC12Cc3cn[nH]c3C=C1CCC1C2CCC2(C)C1CCC2(C)O (stereo not given)	0	-	0	-47	7.3µM
CCOP(=S)(OCC)Oc1ccc2c(C)c(Cl)c(=O)oc2c1	0	0	0	-52	6.5µM
CCOC(=O)[C@H]1CN(C(=O)OCC)[C@]2(C)C(=O)N(C)c3ccccc3[C@H]12	-	-	-	0	-
c1ccc2c(c1)Nc1ccccc1S2	0	0	11µM!	0	-	GPT2 conf=2.8
O=C(c1ccc(F)cc1)N1C[C@@H]2C[C@H](C1)c1c(-c3cc4ccccc4s3)ccc(=O)n1C2	0	0	0	0	-
COc1cc2c(cc1OCC1CC1)NC(=O)C21CCN(c2nc(C)cnc2C)CC1	0	0	0	-32	0
O=C1Nc2ccccc2C12CCN(Cc1cccc3ccccc13)CC2	0	0	0	-47	?
CCN(CC)C(=O)[C@@H]1C=C2c3cccc4[nH]cc(c34)C[C@H]2N(C)C1	0	0	?	-72	0
Cc1ccc([C@H]2CN(C(=O)C(=O)c3cccn3C)[C@@H]3C4CCN(CC4)[C@H]23)cc1	0	0	0[11.5 µM]	-30	0
COc1nn(CSP(=S)(OC)OC)c(=O)s1	?	0	0	-46	10µM
CC(=O)[O][Hg][c]1ccccc1	?	?	0	-61	0.65µM
CC[n+]1c(-c2ccccc2)c2cc(N)ccc2c2ccc(N)cc21	0	0	?	-52	?
Cc1c(Cl)c(=O)oc2cc(OP(=O)(OCCCl)OCCCl)ccc12	0	0	0	0	-
CC(C)Cc1nc2cccnc2n1C1CCNCC1	0	0	-	-33	0
C#CC1(O)CCC2C3CCC4=CC(=O)CCC4=C3C=CC21C (stereo not given)	0	-	0	0	-
CC[C@H]1CN2CC[C@H]1C[C@@H]2CNC(=O)Nc1ccc(C(C)(C)C)cc1	0	0	0	0	-
O=C1Nc2ccccc2C12CCN(Cc1ccc(C(F)(F)F)cc1)CC2	0	?	0	-32	?
CC(=O)O[C@@H]1[C@H]2CC[C@H]3[C@@](C)(O)[C@@H]4C[C@H](O)C(C)(C)[C@@]4(O)[C@H](O)C[C@@]13C[C@@]2(C)O	0	-	0	0	-
C[C@]12CCC(=O)C=C1CC[C@@H]1[C@H]3CC[C@](C)(O)[C@@]3(C)CC[C@@H]12	?	0	0	0	-
